Compound activity deposited in PubChem BioAssay by several laboratories.
PfHsp40 yeast: rescue of PfHsp40-mediated yeast toxicity; S. cerevisiae expressing PfHsp40, growth rescue, ATP luminescence; growth rescue, % at 12.5 µM; actives 0.68% (n = 340,000); in the data active = growth rescue above about 28%, passing the limit was not always enough; inconclusive = no clear call, values can overlap the other calls;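 also: yeast W303a lacking pdr1 and pdr3 grown in galactose medium; growth measured after three days at 30 °C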
BJeLR viability: BJeLR cell viability loss. AID 1554. actives 0.17% (n = 300,000). BJeLR (HRASV12) viability, CellTiter-Glo ATP luminescence, 48 h. inhibition, % (no concentration beside the values); in the data active = inhibition above about 50%; inconclusive = no clear call, values can overlap the other calls
PrP 5UTR inh: suppresses PrP 5' UTR mRNA reporter expression | cell-based PrP 5' UTR mRNA reporter, plate reader | inhibition, % (no concentration beside the values) | actives 0.35% (n = 340,000) | AID 488862; in the data active = inhibition above about 52%; also: 0 = median of the neutral control wells
PrPC surface inh: inhibitors of human cell surface prion protein PrPC; P04156; TR-FRET read-out; inhibition, % at 13.8 µM; actives 0.43% (n = 370,000); AID 720596; in the data active = inhibition above about 24%; also: 0% = median of the test wells and 100% = reference compound wells
CCHFV vOTU inh: CCHFV vOTU protease inhibition; Pep-AMC fluorescence; inhibition, % at 11.5 µM; actives 0.55% (n = 370,000); AID 651958; in the data active = inhibition above about 30%; also: 0% = vehicle wells with enzyme and 100% = no enzyme wells
Yp Topo-I inh: Y. pestis Topo-I inhibition via cleavage products. actives 0.064% (n = 360,000). activity, % at 10 µM. AID 504884. Y. pestis Topo-I cleavage product accumulation, plate reader; in the data active = activity above about 50%, passing the limit was not always enough; inconclusive = no clear call, values can overlap the other calls
PrP 5UTR single: prion 5' UTR mRNA inhibition, cherry-pick retest | inhibition, % at 2.5 µM | cell-based prion protein 5' UTR reporter, plate reader | AID 504592 | actives 48% (n = 1,100) | shares compounds with PrP 5UTR inh; in the data active = inhibition above about 54%; inconclusive = no clear call, values can overlap the other calls
An asterisk follows results filed as active; ? = inconclusive; nt = no result shown. An excerpt weighted towards active compounds, which were near 2% of everything screened.

SMILES | PfHsp40 yeast | BJeLR viability | PrP 5UTR inh | PrPC surface inh | CCHFV vOTU inh | Yp Topo-I inh | PrP 5UTR single
COc1cc(C2C(C#N)=C(N)Oc3cc(N)ccc32)cc(OC)c1OC (stereo not drawn) | 1 | nt | 67* | -9 | 5 | -6 | 88*
CN(C)C(=O)CN1c2cccc3cccc(c23)S1(=O)=O | -1 | 0 | -24 | 1 | -7 | 2 | nt
O=C(Nc1ccc(N2C(=O)CC(c3ccccc3)C2=O)c(Cl)c1)c1ccccn1 (stereo not drawn) | nt | nt | nt | 8 | nt | nt | nt
O=C(NC1CCC1)c1ccc(C#CC2CC2)c[n+]1[O-] | nt | nt | nt | -4 | 7 | nt | nt
CCCCCCCCCCCCCCCCCCNc1ccn(C2OC(COP(=O)(O)OCC3OC(n4cc(F)c(=O)[nH]c4=O)CC3O)C(O)C2O)c(=O)n1 (stereo not drawn) | 42* | nt | 63* | 3 | 10 | 28 | 8
COC(=O)C1=C(C)N(C)C(=NCC2CC2)NC1c1cccc(C(F)(F)F)c1 (stereo not drawn) | nt | nt | nt | -13 | -10 | nt | nt
C=CCn1c(SCC(=O)c2ccccc2)nnc1-c1cc2ccccc2o1 | 0 | -5 | -11 | -2 | 2 | 41 | nt
CCN=C1NC(c2ccc(Cl)cc2)C(C(=O)OC)=C(C)N1Cc1cccc(C(F)(F)F)c1 (stereo not drawn) | nt | nt | nt | -15 | 5 | nt | nt
O=S1(=O)c2ccc(N3CCC[C@H]3CO)cc2O[C@@H]2CCN1C2 | nt | nt | nt | -4 | 0 | nt | nt
Cc1ccc(-n2c(SCc3nc4ccccc4[nH]3)nnc2-c2ccccn2)cc1 | nt | nt | nt | -2 | -4 | nt | nt
C=CCN1C(=O)[C@@H](CC(=O)NCc2cccs2)[C@]2(C(=O)OC)CCCCC=C12 | nt | nt | nt | -4 | 2 | nt | nt
CCOC(=O)C1(CC)Oc2ccccc2C(c2ccc(OC)cc2)=C1C(=O)OC (stereo not drawn) | 2 | nt | 71* | 10 | 2 | 34 | -7
O[C@H](COc1cccc(F)c1)CN1CCC(C(O)(c2ccccc2)c2ccccc2)CC1 | nt | nt | nt | -16 | -3 | nt | nt
CCCCCCN1C=CC(=C2C(=O)c3ccccc3C2=O)C=C1 | 1 | 16 | 72* | -2 | 11 | -6 | 72*
CCOc1cc(/C=N/Nc2cccc(C(=O)O)c2)ccc1OC(=O)c1ccccc1 | 1 | 4 | 71* | 15 | 6 | 5 | ?
CC1CCC2(CC1)NC(=O)N(CC(=O)N1CCc3ccccc3C1)C2=O (stereo not drawn) | 1 | 1 | -43 | -2 | 0 | 4 | nt
COc1ccc(C(=O)NCc2nnc(SC)n2Cc2ccccc2)cc1 | 1 | -3 | 54* | 5 | 12 | -3 | 8
CC(C)(C)c1ccc(-c2cn(C[C@H](Cc3ccccc3)n3c(=O)c4ccccc4n3Cc3ccco3)nn2)cc1 | nt | nt | nt | 3 | 6 | nt | nt
CCOC(=O)C1=CN(Cc2cccc(I)c2)S(=O)(=O)N(C)C1C (stereo not drawn) | 1 | nt | 90* | -6 | 8 | 29 | -11
Cc1ccc(C(=O)Sc2cccccc2=O)cc1 | 698* | 104* | 57* | 7 | 13 | 5 | ?
COc1ccc(N(C(=O)Cc2cccs2)C(C(=O)NC2CCCC2)c2ccncc2)cc1 (stereo not drawn) | 0 | 7 | -22 | 0 | -1 | 15 | nt
CCC1=Nc2cc(C(=O)NCCCOC)ccc2Sc2ccccc21 | 0 | 47 | 77* | 2 | -6 | -7 | 36
CCN(CC)C(=O)CSc1nc2ccccc2c(=O)n1CCC(=O)N1CCN(c2ccccc2)CC1 | -2 | 4 | 56* | -2 | 14 | 0 | 1
Cc1cc(C(=O)CN2C(=O)c3ccccc3S2(=O)=O)c(C)n1CC1CCCO1 (stereo not drawn) | 0 | -4 | 88* | -4 | 13 | -1 | 86*
CCOC(=O)C1=CN(Cc2ccco2)S(=O)(=O)N(C)C1c1ccc2ccccc2c1 (stereo not drawn) | -1 | nt | 55* | 0 | -3 | 6 | -7
Cc1nn(CCc2nn[nH]n2)c2nc(-c3ccc(C4CCCCC4)cc3)cc(C(F)(F)F)c12 | -1 | 1 | 63* | -1 | -3 | -2 | -35
Nc1[nH]c(C(=O)c2ccccc2)c(-c2ccccn2)c1C(=O)c1c[nH]c2ccc(Br)cc12 | nt | nt | nt | -9 | nt | nt | nt
C=CC[n+]1c(-c2ccc(C)cc2)csc1Nc1ccc(NC(C)=O)cc1 | 2 | 11 | 71* | 17 | 10 | 29 | 59*
Cc1ccc(NC(=O)CN2C(=O)S/C(=C/c3ccc(O)c([N+](=O)[O-])c3)C2=O)cc1C | 0 | nt | -17 | -7 | 10 | -7 | nt
Nn1c(SCC(=O)NC2CCCCC2)nnc1-c1n[nH]c2c1CCC2 | nt | nt | nt | -1 | 10 | nt | nt
